# The entries come from a sample that favours hits as a whole.
# Peg3 imprint – induces erasure of genomic imprints in mouse ES cells; mouse ES Peg3-LacZ reporter, beta-gal luminescence, 40 h; Potency, µM (top dose mostly 60.7 µM), inactives show at the highest dose activity change, positive = activation, hits mostly activators; 0.02% of 110,000 active; AID 1948; further: potency means the concentration at half of the fitted maximal effect
#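 Readout: BetaGlo luminescence (5 min, room temp) for LacZ from the normally silent maternal Peg3 allele in female Peg3LacZ-Neo ES cells. Cells 300/well, 40 h, 37C, 5% CO2. Data normalized per plate to negative controls.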
# HBB splicing – alters splicing of the hemoglobin beta chain; HBB splicing reporter cell assay, activation; EGFP reporter with mutant IVS2-654 intron; response scale: normalised to 500 nM splice-correcting PNA; Potency, µM (doses to about 46.1 µM), without a hit: at the highest dose activation, actives largely listed as activators; 0.06% of 65,000 active; AID 925; further: potency means the concentration at half of the fitted maximal effect; 0% is about no effect
#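 Compounds were applied for 2 days to HeLa EGFP-654 cells, 500/well in Optimem with 2% FCS. The reporter's EGFP is disrupted by mis-splicing of beta-globin intron IVS2-654. Readout: summed well GFP fluorescence from 488 nm laser scanning; reference was 500 nM antisense […] 654 PNA.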
# CRE-bla Fsk – modulators of forskolin-stimulated CRE signaling in CHO cells; CHO CRE-bla reporter (cAMP response element driving beta-lactamase), forskolin EC10, beta-lactamase ratio; Potency, µM (top dose mostly 38.2 µM), for the others: top-dose activity change, negative = inhibition, usual class: activators; 2.5% of 71,000 active; AID 662; active means well fitted activation curve with a large enough effect in the signal ratio, with a control signal flat, not every such curve was filed as active; inconclusive means small, poorly fitted or top-dose-only effect, or effect the other way, or a change in a side signal; the % refers to the signal ratio; further: potency means the concentration at half of the fitted maximal effect; % of control where 0% means no effect
#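 Titrated compounds plus EC10 NKH 477 on CHO CRE-bla cells, 3 h, 37 °C. CCF4, 2 h RT. Ratio 460/530 nm → AC50.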
# GFP derepression – epigenetic GFP locus derepression in mouse cells; mouse C127i GFP locus derepression, cytometry, 30 h; Potency, µM (doses to about 46.1 µM), without a hit: at the top dose GFP derepression (activation); 0.09% of 68,000 active; AID 597; further: % of control where 0% means no effect
#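 Read-out is the number of GFP-positive cells, scored as fluorescent objects 20 to 120 um wide, reflecting derepression of a silenced CMV-GFP reporter in murine C127i cells after 30 h compound exposure at 37 C.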
# IkB sig inh – suppresses IkB signaling in ABC-DLBCL reporter cells. Potency, µM (titrated, usually from 57.1 µM), for the others: top-dose IkBa stabilization activation. 0.04% of 110,000 active. ABC-DLBCL IkBa-CBG/CBR dual luciferase ratio, 4 h; response scale: scaled: untreated 0%, proteasome inhibitor 100%. AID 445; active means well fitted curve in the direction sought with a large enough effect in the signal ratio, not every such curve was filed as active; inconclusive means small, poorly fitted or top-dose-only effect, or a change in a side signal; the % refers to the signal ratio;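 further: potency means the concentration at half of the fitted maximal effect; the direction sought is a rising ratio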
#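 Curves were fitted separately to fusion (green), unfused (red) and ratio luminescence, then classed by r2, magnitude and activity. Cells: OCI-Ly3, 4 h compound plus doxycycline at 37C; 10 uM MG-132 defined full response.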
# An asterisk follows results filed as active; ? = inconclusive; / = no result shown; [ ] = dose if it differs, or a comment. Unless noted, the call rests on the fitted dose curve; in most records, active means well fitted curve in the direction sought with a large enough effect; inconclusive means small, poorly fitted or top-dose-only effect, or another doubt; inactive means no such curve, though single readings can be large; an effect the other way counts as inactive or inconclusive.
SMILES,Peg3 imprint,HBB splicing,CRE-bla Fsk,GFP derepression,IkB sig inh
Cc1cc(C)cc(NC(=O)N2CCC3(CC2)Oc2ccccc2C(=O)N3Cc2ccccc2F)c1,-13%[10.9 µM],/,/,/,?
Cc1nc2sc3c(c2c2nnc(SCC(=O)NCc4ccco4)n12)CCCC3,-4%,0%[57.5 µM],13µM*,6%,?
CCOC(=O)c1cc(-c2ccccc2)n(CCC(=O)NCCc2ccccc2)c1C,-16%[10.9 µM],/,/,/,1%
COc1ccc2c(C=Nc3c(C)n(C)n(-c4ccccc4)c3=O)c(O)n(Cc3ccco3)c(=O)c2c1,-12%,5%,3.2µM*,0%,0%
COc1cc(OC)c(Nc2cc(C)nc3nc(C)nn23)cc1Cl,-18%,0%,7.9µM*,-3%,2%
COc1ccc2c(=O)c(C(=O)NCCc3ccc(OC)c(OC)c3)c[nH]c2c1,4%,0%[57.5 µM],13µM*,1%,0%
Cc1nn(CCC(=O)O)c2nc(-c3cccnc3)cc(C(F)(F)F)c12,0%,0%[57.5 µM],10µM*,0%,0%
Cc1noc(C)c1CSc1nc2ccccc2c(=O)n1-c1ccc(F)cc1F,-17%,-1%,?,4%,?
COc1ccc(C(=O)COC(=O)CCN=C2NS(=O)(=O)c3ccccc32)cc1OC,-3%,-1%,10µM*,0%,0%
COc1cc(C(=O)OCCN2CCOCC2)cc(OC)c1OC,-1%,-1%,?,-2%,2%
CCOC(=O)Cc1nnc(NC(=O)c2ccccc2OCC)s1,-8%,4%,13µM*,9%,-4%
C#CCNc1nc(CC)nc2c1nnn2Cc1ccccc1F,6%,/,10µM*,-1%,-1%
COc1cc(-c2noc(-c3ccc(N(C)C)c([N+](=O)[O-])c3)n2)cc(OC)c1OC,4%[10.9 µM],/,/,/,-2%
CC(C)NC(=O)CCC(=O)N1Cc2ccccc2Oc2ncccc21,?,/,/,/,-1%
NC(=O)c1sc2nc(N3CCCCC3)c3c(c2c1N)CCCC3,-7%,0%[0.0738 µM],1.3µM*,0%,?
CN(C)C(=O)c1ccc(-c2nc(N(C)C)c3ccccc3n2)cc1,-25%,-2%,7.9µM*,-2%[9.22 µM],1%[11.4 µM]
CCc1nc(SCC(=O)Nc2cc(C)on2)c2c(C)c(C)sc2n1,-1%,0%[57.5 µM],2.5µM*,0%,-1%
COc1ccccc1CNC(=O)C1CCN(C2=NS(=O)(=O)C(c3ccc(C)c(C)c3)=C2C)CC1,-8%[10.9 µM],/,/,/,-3%
CCCC(=O)Nc1cc(-c2nn(C)c(=O)c3ccccc23)ccc1N1CCCCC1,-5%,0%,2µM*,0%,0%
COc1ccc(C2C(C(=O)Nc3ccccc3)=C(C)Nc3nc(-c4ccc(Cl)cc4)nn32)cc1 (centres undefined),-11%[10.9 µM],/,/,/,25%
O=c1[nH]n(-c2cccc3cccnc23)c(=O)c2ccccc12,24%,0%,?,-2%,-2%
COc1ccc(C2c3sc(=O)[nH]c3SC3C4CCC(C4)C23)cc1 (centres undefined),-6%,-1%,?,4%,?
COc1cc(/C=C/c2nc(C#N)c(N3CCN(C)CC3)o2)cc(OC)c1OC,-16%[10.9 µM],/,/,/,?
COc1ccc(OC)c(C2CC(=O)N3CN(c4ccccc4)CSC3=C2C#N)c1 (centres undefined),-21%,0%,6%,-2%,6%
CCNC(=O)c1cc2c(=O)n3cccc(C)c3nc2n(CCc2ccccc2)c1=N,/,/,/,0%[20.6 µM],/
CN(C)c1ccc(-c2nn3c(-c4ccccc4Cl)nnc3s2)cc1,-27%,1%,2.5µM*,-3%,-1%
COC(=O)c1ccc(CSc2ncnc3c2oc2ccccc23)o1,-17%,0%,2.5µM*,0%,?
CN(C)c1ncc2nc(-c3cccc(C#N)c3)c(=O)n(C[C@H]3CCCO3)c2n1,-11%,2%,?,6%[9.22 µM],-4%[11.4 µM]
O=C(NCc1ccccc1Cl)C1CCCN(c2nc3ccccc3n3cccc23)C1 (centres undefined),-13%[10.9 µM],/,/,/,-1%

# High-throughput results deposited in PubChem BioAssay by National Center for Advancing Translational Sciences (NCATS).
